Assay results published in PubChem BioAssay (NCATS).
Records with an inconclusive call do not appear. The source made the active and inactive calls. The call rests on the fitted dose curve; in most records, active means well fitted cell-killing curve with a large enough effect; inconclusive means small, poorly fitted or top-dose-only effect, or effect the other way; inactive means flat fitted curve, though single readings scatter.

Tests used:
Experiment in all cases: Primary qHTS to identify gynecologic anti-cancer compounds using libraries of approved drugs and bioactive compounds (AID 1345084); further: nearly all actives have a fitted effect of over 55% in size
C33A = details: Gynecologic cancer cell panel viability, ATPlite luminescence, 48 h; series mostly up to 57.5 µM
Procedure, shortened: (§1)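 Cells, 1,000 per well, were allowed to settle for 16 h at 37 C before compound addition. Five concentrations were tested for 48 h, and viability was read by ATPlite luminescence after 15 min at room temperature.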

CAOV3 = details: Gynecologic cancer cell panel viability, ATPlite luminescence, 48 h; series mostly up to 57.5 µM
Procedure, shortened: as §1

CASKI = details: Gynecologic cancer cell panel viability, ATPlite luminescence, 48 h; series mostly up to 57.5 µM
Procedure, shortened: as §1

Es-2 = details: Gynecologic cancer cell panel viability, ATPlite luminescence, 48 h; series mostly up to 57.5 µM
Procedure, shortened: as §1

HeLa = details: Gynecologic cancer cell panel viability, ATPlite luminescence, 48 h; series mostly up to 57.5 µM
Procedure, shortened: as §1

Hek293T = details: Gynecologic cancer cell panel viability, ATPlite luminescence, 48 h, control line for the selectivity index; series mostly up to 57.5 µM
Procedure, shortened: as §1

JEG-3 = details: Gynecologic cancer cell panel viability, ATPlite luminescence, 48 h; series mostly up to 57.5 µM
Procedure, shortened: as §1

OV90 = details: Gynecologic cancer cell panel viability, ATPlite luminescence, 48 h; series mostly up to 57.5 µM
Procedure, shortened: as §1

PA-1 = details: Gynecologic cancer cell panel viability, ATPlite luminescence, 48 h; series mostly up to 57.5 µM
Procedure, shortened: as §1

SKOV3 = details: Gynecologic cancer cell panel viability, ATPlite luminescence, 48 h; series mostly up to 57.5 µM
Procedure, shortened: as §1

Tov-21-G = details: Gynecologic cancer cell panel viability, ATPlite luminescence, 48 h; series mostly up to 57.5 µM
Procedure, shortened: as §1

Tov112D = details: Gynecologic cancer cell panel viability, ATPlite luminescence, 48 h; series mostly up to 57.5 µM
Procedure, shortened: as §1
On the % scale 0 is the no-effect control and ±100 the full control effect.

CC(=O)OC1C(OC(=O)c2ccccc2)C2C(C)(C)CC(=O)CC2(C)C23CCC(C)(C2)C(O)CC13 (stereo unspecified)
inactive: Potency (C33A) | Potency (CAOV3) | Potency (CASKI) | Potency (Es-2) | Potency (HeLa) | Potency (Hek293T) | Potency (JEG-3) | Potency (OV90) | Potency (PA-1) | Potency (SKOV3) | Potency (Tov-21-G) | Potency (Tov112D)

COC(=O)CCSCc1ccc(-c2onc(C)c2NC(=O)OC(C)c2ccccc2Cl)cc1 (stereo unspecified)
inactive: Potency (C33A) | Potency (CAOV3) | Potency (CASKI) | Potency (Es-2) | Potency (HeLa) | Potency (Hek293T) | Potency (JEG-3) | Potency (OV90) | Potency (PA-1) | Potency (SKOV3) | Potency (Tov-21-G) | Potency (Tov112D)

C[C@@H]1O[C@@H](O[C@@H]2CO[C@@H](O[C@H]3CC[C@@]4(C)C(CC[C@]5(C)C4CC=C4[C@@H]6CC(C)(C)CC[C@]6(C(=O)O[C@@H]6O[C@H](CO)[C@@H](O)[C@H](O)[C@H]6O)CC[C@]45C)[C@]3(C)CO)[C@H](O)[C@H]2O[C@@H]2O[C@H](CO)[C@@H](O)[C@H](O)[C@H]2O)[C@H](O)[C@H](O)[C@H]1O (stereo partly specified)
inactive: activity change, negative = cytotoxicity (C33A) 16.4% [at 11.6 µM] | activity change, negative = cytotoxicity (CAOV3) 15.5% [at 11.6 µM] | activity change, negative = cytotoxicity (CASKI) 3.56% [at 11.6 µM] | activity change, negative = cytotoxicity (Es-2) 19.8% [at 11.6 µM] | activity change, negative = cytotoxicity (HeLa) -1.12% [at 11.6 µM] | activity change, negative = cytotoxicity (Hek293T) -12.7% [at 11.6 µM] | activity change, negative = cytotoxicity (JEG-3) -4.12% [at 11.6 µM] | activity change, negative = cytotoxicity (OV90) -13.3% [at 11.6 µM] | activity change, negative = cytotoxicity (PA-1) -2.56% [at 11.6 µM] | activity change, negative = cytotoxicity (SKOV3) 6.8% [at 11.6 µM] | activity change, negative = cytotoxicity (Tov-21-G) 4.72% [at 11.6 µM] | activity change, negative = cytotoxicity (Tov112D) 0.619% [at 11.6 µM]

CC12CCC(C(OC3OC(COC4OCC(O)(CO)C4O)C(O)C(O)C3O)C1)C(C)(C)O2 (stereo unspecified)
inactive: Potency (C33A) | Potency (CAOV3) | Potency (CASKI) | Potency (Es-2) | Potency (HeLa) | Potency (Hek293T) | Potency (JEG-3) | Potency (OV90) | Potency (PA-1) | Potency (SKOV3) | Potency (Tov-21-G) | Potency (Tov112D)

CCNC(=O)Nc1ncc(-c2cc(-c3c(C)cc(OC)cc3C)nc(-c3cnccn3)n2)s1
inactive: Potency (C33A) | Potency (CAOV3) | Potency (CASKI) | Potency (Es-2) | Potency (HeLa) | Potency (Hek293T) | Potency (JEG-3) | Potency (OV90) | Potency (PA-1) | Potency (SKOV3) | Potency (Tov-21-G) | Potency (Tov112D)

C[C@@H]1O[C@@H](O[C@H]2[C@H](O[C@H]3[C@H](O)[C@@H](C(=O)O)O[C@@H](O[C@H]4CC[C@@]5(C)C(CC[C@]6(C)C5CC[C@]57OC[C@@]8(CCC(C)(C)CC85)[C@H](O)C[C@]76C)C4(C)C)[C@@H]3O[C@@H]3O[C@H](CO)[C@@H](O[C@@H]4OC[C@@H](O)[C@H](O)[C@H]4O)[C@H](O)[C@H]3O)O[C@H](CO)[C@H](O)[C@@H]2O)[C@H](O)[C@H](O)[C@H]1O (stereo partly specified)
inactive: activity change, negative = cytotoxicity (C33A) -0.321% [at 6.55 µM] | activity change, negative = cytotoxicity (CAOV3) 1.86% [at 6.55 µM] | activity change, negative = cytotoxicity (CASKI) 3.57% [at 6.55 µM] | activity change, negative = cytotoxicity (Es-2) -2.01% [at 6.55 µM] | activity change, negative = cytotoxicity (HeLa) 1.31% [at 6.55 µM] | activity change, negative = cytotoxicity (Hek293T) 4.69% [at 6.55 µM] | activity change, negative = cytotoxicity (JEG-3) 1.85% [at 6.55 µM] | activity change, negative = cytotoxicity (OV90) -19.1% [at 6.55 µM] | activity change, negative = cytotoxicity (PA-1) 5.43% [at 6.55 µM] | activity change, negative = cytotoxicity (SKOV3) 0% [at 6.55 µM] | activity change, negative = cytotoxicity (Tov-21-G) -4.6% [at 6.55 µM] | activity change, negative = cytotoxicity (Tov112D) 10.2% [at 6.55 µM]

Cc1oc2ccccc2c1CNC(=O)NCc1cccs1
inactive: Potency (C33A) | Potency (CAOV3) | Potency (CASKI) | Potency (Es-2) | Potency (HeLa) | Potency (Hek293T) | Potency (JEG-3) | Potency (OV90) | Potency (PA-1) | Potency (SKOV3) | Potency (Tov-21-G) | Potency (Tov112D)

C=C1C[C@]23C[C@H]1CC[C@H]2[C@]1(C)CCC[C@@](C)(C(=O)O)[C@H]1[C@@H]3C(=O)O
inactive: Potency (C33A) | Potency (CAOV3) | Potency (CASKI) | Potency (Es-2) | Potency (HeLa) | Potency (Hek293T) | Potency (JEG-3) | Potency (OV90) | Potency (PA-1) | Potency (SKOV3) | Potency (Tov-21-G) | Potency (Tov112D)

CC(C)(C)c1ccc(S(=O)(=O)Nc2ccc(Cl)cc2C(=O)c2cc[n+]([O-])cc2)cc1
inactive: Potency (C33A) | Potency (CAOV3) | Potency (CASKI) | Potency (Es-2) | Potency (HeLa) | Potency (Hek293T) | Potency (JEG-3) | Potency (OV90) | Potency (PA-1) | Potency (SKOV3) | Potency (Tov-21-G) | Potency (Tov112D)

C/C1=C\[C@H]2OC(=O)[C@@H](C)[C@@H]2CC/C(C(=O)O)=C/CC1
inactive: Potency (C33A) | Potency (CAOV3) | Potency (CASKI) | Potency (Es-2) | Potency (HeLa) | Potency (Hek293T) | Potency (JEG-3) | Potency (OV90) | Potency (PA-1) | Potency (SKOV3) | Potency (Tov-21-G) | Potency (Tov112D)

c1cc(OCCCN2CCCCC2)ccc1CN1CCCCC1
inactive: Potency (C33A) | Potency (CAOV3) | Potency (CASKI) | Potency (Es-2) | Potency (HeLa) | Potency (Hek293T) | Potency (JEG-3) | Potency (OV90) | Potency (PA-1) | Potency (SKOV3) | Potency (Tov-21-G) | Potency (Tov112D)

COC(=O)c1cc(OC)cc(OC)c1C(=O)c1c(OC)cc2c(c1O)C1CCCC(C)(O2)O1 (stereo unspecified)
inactive: Potency (C33A) | Potency (CAOV3) | Potency (CASKI) | Potency (Es-2) | Potency (HeLa) | Potency (Hek293T) | Potency (JEG-3) | Potency (OV90) | Potency (PA-1) | Potency (SKOV3) | Potency (Tov-21-G) | Potency (Tov112D)

O=C(OC1C=C(CO)C2C(OC3OC(CO)C(O)C(O)C3O)OC=CC12)c1ccc(O)cc1 (stereo unspecified)
inactive: Potency (C33A) | Potency (CAOV3) | Potency (CASKI) | Potency (Es-2) | Potency (HeLa) | Potency (Hek293T) | Potency (JEG-3) | Potency (OV90) | Potency (PA-1) | Potency (SKOV3) | Potency (Tov-21-G) | Potency (Tov112D)
